Data from the supplement of paper PMC13380429.

What was measured:
[1] = test system: Vero E6 infected with SARS-CoV-2; experiment: morphology score (similarity to uninfected cells); higher = more like uninfected cells; settings: 24 h
[2] = test system: Vero E6 infected with SARS-CoV-2; experiment: SARS-CoV-2 infection rate relative to infected DMSO; higher = more infection, active = 60 or less; settings: 24 h

Row | SMILES | morphology score [1] | SARS-CoV-2 infection rate [2]
1 | O=C1NC(=O)C(=Cc2ccc(-c3ccc(F)cc3)o2)S1 (stereo in doubt) (10 µM) | 0.0111 | 112% (inactive)
2 | CCCn1c(=O)[nH]c(=O)c2nc[nH]c21 [enprofylline] (10 µM) | 0.188 | 94% (inactive)
3 | CCCNC(C)(C)COC(=O)c1ccccc1 [meprylcaine] (10 µM) | 0.0721 | 102% (inactive)
4 | Cc1nn(-c2ccccc2)c(C)c1/C=N/N1CCN(Cc2ccccc2)CC1 (10 µM) | 0.00911 | 117% (inactive)
5 | CN[C@@H]1[C@@H](O)[C@@H](O[C@@H]2[C@@H](O)[C@H](O[C@H]3OC(CN)=CC[C@H]3N)[C@@H](N)C[C@H]2N)OC[C@]1(C)O [Sisomicin (sulfate)] (10 µM) | 0.222 | 102% (inactive)
6 | Cc1cc(C)nc(NS(=O)(=O)c2ccc(N)cc2)n1 [sulfamethazine] (10 µM) | 0.0855 | 111% (inactive)
7 | CC1=C(C(=O)O)N2C(=O)[C@@H](NC(=O)[C@H](N)c3ccccc3)[C@H]2SC1 [cephalexin] (10 µM) | 0.0139 | 112% (inactive)
8 | CCC[S+]([O-])c1ccc2[nH]c(NC(=O)OC)nc2c1 (centres undefined) [albendazole-oxide] (10 µM) | 0.034 | 110% (inactive)
9 | N=C(N)NCCN1CCCCCCC1 [guanethidine] (10 µM) | -0.0499 | 109% (inactive)
10 | CC(C[N+](C)(C)C)OC(N)=O (centres undefined) [bethanechol] (10 µM) | 0.0417 | 106% (inactive)
11 | COc1ccc(C(=O)Nc2c(Cl)cncc2Cl)cc1OC1CCCC1 [piclamilast] (10 µM) | 0.363 | 107% (inactive)
12 | CSc1ccc(C(=O)N[C@@H]2CCCC[C@@H]2NC(=O)CNC(=O)c2cc(C(F)(F)F)ccc2NC(=O)NC(C)C)cc1 (10 µM) | 0.07 | 93.5% (inactive)
13 | C=CCSCC1Nc2cc(Cl)c(S(N)(=O)=O)cc2S(=O)(=O)N1 (centres undefined) [althiazide] (10 µM) | -0.00232 | 98% (inactive)
14 | CCCCCCCCCCCC(=O)N(CCO)CCO [lauric-diethanolamide] (10 µM) | -0.121 | 108% (inactive)
15 | CC1(C)S[C@@H]2[C@H](N3C(=O)[C@@H](c4ccccc4)NC3(C)C)C(=O)N2[C@H]1C(=O)O [hetacillin] (10 µM) | 0.138 | 96.5% (inactive)
16 | CCOC(=O)c1ccccc1OC(N)=O [ethyl-2-(carbamoyloxy)benzoate] (10 µM) | -0.102 | 108% (inactive)
17 | CN(C)CCOc1ccc(/C(=C(/CCCl)c2ccccc2)c2ccccc2)cc1 [toremifene] (0.833333 µM) | -0.0544 | 112% (inactive)
18 | CS(=O)(=O)c1ccc([C@@H](O)[C@@H](CF)NC(=O)C(Cl)Cl)cc1 [florfenicol] (10 µM) | -0.00265 | 96.5% (inactive)
19 | Cc1oc(-c2ccccc2)nc1CCOc1ccc(CC2SC(=O)NC2=O)c2sccc12 (centres undefined) [edaglitazone] (10 µM) | 0.29 | 90.5% (inactive)

Row | SMILES | morphology score [1] | SARS-CoV-2 infection rate [2]
20 | O=P(O)(NCCCl)NCCCl [palifosfamide] (10 µM) | -0.0297 | 107% (inactive)
21 | N=C1NC(=O)/C(=C/c2ccc(O)cc2)S1 [mirin] (10 µM) | -0.0277 | 112% (inactive)
22 | COCCNC(=O)COc1ccc(OCCNC[C@H](O)COc2ccccc2)cc1 (10 µM) | 0.0156 | 102% (inactive)
23 | C=CCNc1c(O)cc2c(O)c1C[C@@H](C)C[C@H](OC)[C@H](O)[C@@H](C)/C=C(\C)[C@H](OC(N)=O)[C@@H](OC)/C=C\C=C(/C)C(=O)N2 [retaspimycin] (10 µM) | -0.0349 | 108% (inactive)
24 | C=CCNC(=O)c1cc([N+](=O)[O-])cc2c(=O)[nH]c(Nc3ccc(Cl)c(Cl)c3)nc12 (10 µM) | -0.137 | 108% (inactive)
25 | CO[C@H]1/C=C\C=C(/C)C(=O)NC2=CC(=O)C(NCCN(C)C)=C(C[C@@H](C)C[C@H](OC)[C@H](O)[C@@H](C)/C=C(\C)[C@@H]1OC(N)=O)C2=O [alvespimycin] (10 µM) | 0.255 | 91% (inactive)
26 | COCC1(CO)C(=O)C2CCN1CC2 (centres undefined) (10 µM) | 0.212 | 80.5% (inactive)
27 | COc1cc(OCc2cccc(-c3ccccc3)c2C)cc(OC)c1CN1CCCC[C@H]1C(=O)O [PD1-PDL-inhibitor-1] (10 µM) | 0.00556 | 95% (inactive)
28 | CC(N)CCCC(C)(C)O (centres undefined) [heptaminol] (10 µM) | -0.15 | 111% (inactive)
29 | O=C(O)COc1cccc(CN(Cc2ccc(-n3cccn3)cc2)S(=O)(=O)c2cccnc2)c1 [taprenepag] (10 µM) | -0.0257 | 100% (inactive)
30 | c1ccc2c(c1)OC[C@H](CNCCCOc1ccc3c(c1)OCO3)O2 [osemozotan] (10 µM) | 0.0986 | 106% (inactive)
31 | NC(=O)c1noc([C@H](CCCC2CCCCC2)CC(=O)NO)n1 (10 µM) | 0.51 | 85% (inactive)
32 | CCOC(=O)OC(C)OC(=O)[C@@H]1N2C(=O)[C@@H](NC(=O)[C@H](N)c3ccccc3)[C@H]2SC1(C)C (some centres undefined) [bacampicillin] (10 µM) | -0.0144 | 114% (inactive)
33 | Cc1cccc(-c2[nH]c(C(C)(C)C)nc2-c2ccc3c(c2)OCO3)n1 (10 µM) | -0.132 | 115% (inactive)
34 | CO/N=C(\C(=O)N[C@@H]1C(=O)N2C(C(=O)O)=CCS[C@H]12)c1csc(N)n1 [ceftizoxim] (10 µM) | -0.0509 | 102% (inactive)
35 | COC(=O)[C@H](Cc1ccccc1)NC(=O)[C@@H](N)CC(=O)O [aspartame] (10 µM) | 0.172 | 106% (inactive)
36 | CCN1C(=O)NC(c2ccccc2)C1=O (centres undefined) [ethotoin] (10 µM) | 0.221 | 97% (inactive)
37 | C=C(C)[C@H]1CN[C@H](C(=O)O)[C@H]1CC(=O)O [kainic-acid] (10 µM) | 0.338 | 79% (inactive)
38 | CCCCCCCCCC(=O)O[C@H]1CC[C@H]2[C@@H]3CCC4=CC(=O)CC[C@@H]4[C@H]3CC[C@]12C [Nandrolone decanoate] (10 µM) | -0.019 | 103% (inactive)

Row | SMILES | morphology score [1] | SARS-CoV-2 infection rate [2]
39 | CCn1c(=O)n(C2=C(CO)CN(CC3CCCCCCC3)CC2)c2ccccc21 [trap-101] (10 µM) | -0.109 | 103% (inactive)
40 | Cc1cc(/C=C/c2ccc3cc(N(C)C)ccc3[n+]2C)c(C)n1-c1ccccc1 [pyrvinium-pamoate] (10 µM) | -0.0751 | 113% (inactive)
41 | COc1ccnc2[nH]cc(C(=O)C(=O)N3CCN(C(=O)c4ccccc4)C[C@H]3C)c12 (10 µM) | -0.0708 | 99% (inactive)
42 | CCC(=O)N1CCOc2c(cc(-c3ccc(OC)c(OC)c3)cc2OC[C@H]2CCCN(C)C2)C1 (0.833333 µM) | -0.0814 | 98.5% (inactive)
43 | COc1nccnc1NS(=O)(=O)c1ccc(N)cc1 [sulfametopyrazine] (10 µM) | -0.162 | 112% (inactive)
44 | O=C(O)[C@H](Cc1ccccc1)NCc1ccc(Cl)cc1 (10 µM) | 0.0118 | 102% (inactive)
45 | Cc1cc(Cl)ccc1OCCCC(=O)NO [droxinostat] (10 µM) | 0.199 | 90% (inactive)
46 | CC(C(=O)O)c1ccc2c(c1)[nH]c1ccc(Cl)cc12 (centres undefined) [carprofen] (10 µM) | -0.0165 | 108% (inactive)
47 | Cl/C=C\C[N+]12CN3CN(CN(C3)C1)C2 [1-((Z)-3-chloroallyl)-1,3,5,7-tetraazaadamantan-1-ium] (10 µM) | 0.0348 | 99% (inactive)
48 | C/C=C(/C)C(=O)O[C@H]1[C@H](OC(C)=O)[C@@]2(CO)C(CC1(C)C)C1=CCC3[C@@]4(C)CCC(O[C@@H]5O[C@H](C(=O)O)[C@@H](O[C@@H]6O[C@H](CO)[C@@H](O)[C@H](O)[C@H]6O)[C@H](O)[C@H]5O[C@@H]5O[C@H](CO)[C@@H](O)[C@H](O)[C@H]5O)[C@](C)(CO)C4CC[C@@]3(C)[C@]1(C)C[C@H]2O.C/C=C(\C)C(=O)O[C@H]1[C@H](OC(C)=O)[C@@]2(CO)C(CC1(C)C)C1=CCC3[C@@]4(C)CCC(O[C@@H]5O[C@H](C(=O)O)[C@@H](O[C@@H]6O[C@H](CO)[C@@H](O)[C@H](O)[C@H]6O)[C@H](O)[C@H]5O[C@@H]5O[C@H](CO)[C@@H](O)[C@H](O)[C@H]5O)[C@](C)(CO)C4CC[C@@]3(C)[C@]1(C)C[C@H]2O (some centres undefined) [escin] (0.833333 µM) | -0.0809 | 118% (inactive)
49 | COc1cc(C(C)=O)ccc1OCCCN1CCC(c2noc3cc(F)ccc23)CC1 [iloperidone] (10 µM) | -0.112 | 111% (inactive)
50 | CCS(=O)(=O)N(Cc1cccnc1)c1cccc(-c2ccc(C#N)cc2)c1 (10 µM) | 0.372 | 87% (inactive)
51 | O=C(NCNC(=O)NC1C(=O)NC(=O)N1CO)NC1C(=O)NC(=O)N1CO (centres undefined) [imidurea] (10 µM) | -0.0758 | 108% (inactive)
52 | CN(C)CC[C@@]1(c2ccc(Cl)cc2)Cc2ccccc2C(=O)O1 (racemic) (10 µM) | -0.1 | 106% (inactive)
53 | O=C1CS[C@@H](c2ccccc2Cl)c2cc(Cl)ccc2N1 (racemic) (10 µM) | 0.245 | 89% (inactive)
54 | Cc1ccc([N+](=O)[O-])cc1O [2-methyl-5-nitrophenol] (10 µM) | 0.0626 | 98.5% (inactive)
55 | CC(C)NCC(O)c1ccc2ccccc2c1 (centres undefined) [pronethalol] (10 µM) | -0.0652 | 104% (inactive)
56 | CCN(CC)CCNC(=O)COc1ccc(OC)cc1 [mefexamide] (10 µM) | 0.0556 | 113% (inactive)
57 | Cc1nnc(-c2ccc3occ(-c4ccc([S+](C)[O-])cc4)c3c2)o1 (centres undefined) (10 µM) | -0.00242 | 92.5% (inactive)
